Drawing on paper PMC7862700, “An all-to-all approach to the identification of sequence-specific readers for epigenetic DNA modifications on cytosine”, this text covers binding signal for 1 sequence.

Holding throughout (test): DAPPL (digital affinity profiling via proximity ligation, sequencing); 10 mM Tris-HCl pH 7.5, 50 mM NaCl, 1 mM DTT, 4% glycerol, room temperature, 30 min; GST-TFs on glutathione beads, 16-mer random dsDNA library, 0.1% formaldehyde crosslink after washing; high values mean tight binding
Test [1] addresses T1, FLI1 (Homo sapiens, UniProt Q01543 1-452).
T1 sequence: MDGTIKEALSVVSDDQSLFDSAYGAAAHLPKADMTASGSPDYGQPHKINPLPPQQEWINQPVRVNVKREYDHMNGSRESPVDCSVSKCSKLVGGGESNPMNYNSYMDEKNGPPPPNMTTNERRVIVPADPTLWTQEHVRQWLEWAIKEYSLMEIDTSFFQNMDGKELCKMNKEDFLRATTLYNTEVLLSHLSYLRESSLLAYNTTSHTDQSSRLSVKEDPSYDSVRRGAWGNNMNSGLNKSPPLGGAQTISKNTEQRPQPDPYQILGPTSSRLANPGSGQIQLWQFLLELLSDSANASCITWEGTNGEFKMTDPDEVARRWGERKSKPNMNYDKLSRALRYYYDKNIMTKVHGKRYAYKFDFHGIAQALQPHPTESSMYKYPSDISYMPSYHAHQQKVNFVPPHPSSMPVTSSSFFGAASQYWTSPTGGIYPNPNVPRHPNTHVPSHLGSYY
The following applies: protein: recombinant; tags: N-terminal GST; dsDNA, one strand shown. The procedure, abridged:
(§1)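 Sequencing on an Illumina NextSeq500 followed washing, crosslinking with 0.1% formaldehyde, proximity ligation (BsaI/T4 ligase, 1 h, 37 °C) and PCR amplification of pools that had been incubated for 30 min at room temperature with 200 nmole of a random double-stranded 16-mer DNA library in Tris/NaCl/DTT/glycerol buffer. Each pool held DNA-barcoded human transcription factors, expressed in yeast as GST fusions and captured on glutathione beads, plus a tag-only sample. Binding signal is a hexamer's read frequency for a factor divided by its frequency in the tag-only sample.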

The target of test [2] is T2, ELK1 (Homo sapiens, UniProt P19419 1-428).
T2 sequence: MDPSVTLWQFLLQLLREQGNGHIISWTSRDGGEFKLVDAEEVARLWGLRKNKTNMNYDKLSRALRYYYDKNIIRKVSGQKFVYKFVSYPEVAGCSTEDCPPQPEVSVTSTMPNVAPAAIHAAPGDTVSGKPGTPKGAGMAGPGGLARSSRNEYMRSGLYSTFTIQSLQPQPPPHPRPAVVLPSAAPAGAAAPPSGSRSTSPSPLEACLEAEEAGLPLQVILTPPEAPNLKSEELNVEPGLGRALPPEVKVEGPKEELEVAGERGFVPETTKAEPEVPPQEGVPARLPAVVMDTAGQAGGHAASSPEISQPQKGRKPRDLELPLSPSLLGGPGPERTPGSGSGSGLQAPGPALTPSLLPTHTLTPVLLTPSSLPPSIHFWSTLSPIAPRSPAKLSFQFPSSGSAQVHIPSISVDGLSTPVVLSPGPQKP
The conditions noted are these: protein: recombinant; tags: N-terminal GST; dsDNA, one strand shown. The procedure, abridged:
as §1

Test [3] addresses T3, GABPA (Homo sapiens, UniProt Q06546 1-454).
T3 sequence: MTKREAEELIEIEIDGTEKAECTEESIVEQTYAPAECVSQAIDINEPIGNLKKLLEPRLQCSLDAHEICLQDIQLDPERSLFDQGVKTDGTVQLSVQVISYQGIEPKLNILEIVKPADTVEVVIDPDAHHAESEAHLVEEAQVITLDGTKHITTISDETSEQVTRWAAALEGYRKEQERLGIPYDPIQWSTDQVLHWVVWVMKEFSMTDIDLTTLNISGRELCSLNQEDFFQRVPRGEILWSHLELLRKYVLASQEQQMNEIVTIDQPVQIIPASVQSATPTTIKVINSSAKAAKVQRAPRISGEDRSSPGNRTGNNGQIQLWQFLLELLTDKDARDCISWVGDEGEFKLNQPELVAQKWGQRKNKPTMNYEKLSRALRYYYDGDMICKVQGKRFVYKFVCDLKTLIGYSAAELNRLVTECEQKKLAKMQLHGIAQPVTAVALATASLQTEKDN
The following applies: protein: recombinant; tags: N-terminal GST; dsDNA, one strand shown. The procedure, abridged: as §1

For test [4], the target named is T4, ERG (Homo sapiens, UniProt P11308 1-479).
T4 sequence: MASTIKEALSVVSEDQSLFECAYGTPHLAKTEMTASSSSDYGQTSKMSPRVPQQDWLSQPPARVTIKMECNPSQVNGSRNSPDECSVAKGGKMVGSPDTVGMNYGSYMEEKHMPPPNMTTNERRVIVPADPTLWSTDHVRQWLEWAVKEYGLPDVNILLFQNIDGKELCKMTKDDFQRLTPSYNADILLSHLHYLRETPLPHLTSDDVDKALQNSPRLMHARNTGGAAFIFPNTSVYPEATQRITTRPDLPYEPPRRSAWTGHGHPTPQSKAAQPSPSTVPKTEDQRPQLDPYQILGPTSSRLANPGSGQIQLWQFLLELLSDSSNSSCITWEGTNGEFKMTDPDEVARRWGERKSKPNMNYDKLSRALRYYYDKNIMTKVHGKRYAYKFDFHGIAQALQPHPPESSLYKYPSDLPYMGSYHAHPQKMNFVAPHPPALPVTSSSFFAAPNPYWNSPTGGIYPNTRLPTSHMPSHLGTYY
The conditions noted are these: protein: recombinant; tags: N-terminal GST; dsDNA, one strand shown. A digest of the protocol:
as §1

The target of test [5] is ELF1 (Homo sapiens, UniProt P32519 1-619). The following applies: protein: recombinant; tags: N-terminal GST; dsDNA, one strand shown. The procedure, abridged:
as §1

In test [6] the target is T5, EHF (Homo sapiens, UniProt Q9NZC4 1-300).
T5 sequence: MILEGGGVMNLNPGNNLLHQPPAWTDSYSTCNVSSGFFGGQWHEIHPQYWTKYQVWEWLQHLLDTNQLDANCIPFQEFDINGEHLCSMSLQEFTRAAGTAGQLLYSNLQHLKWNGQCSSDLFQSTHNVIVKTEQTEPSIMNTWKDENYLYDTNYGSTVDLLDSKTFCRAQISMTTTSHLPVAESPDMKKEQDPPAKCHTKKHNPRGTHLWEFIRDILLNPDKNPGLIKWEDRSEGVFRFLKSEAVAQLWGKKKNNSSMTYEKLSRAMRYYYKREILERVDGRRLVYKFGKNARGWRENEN
The following applies: protein: recombinant; tags: N-terminal GST; dsDNA, one strand shown. The procedure, abridged:
as §1

For test [7], the target named is SPIB (Homo sapiens, UniProt Q01892 1-262). The conditions noted are these: protein: recombinant; tags: N-terminal GST; dsDNA, one strand shown. A digest of the protocol: as §1
Chain of SPIB (Q01892 whole entry): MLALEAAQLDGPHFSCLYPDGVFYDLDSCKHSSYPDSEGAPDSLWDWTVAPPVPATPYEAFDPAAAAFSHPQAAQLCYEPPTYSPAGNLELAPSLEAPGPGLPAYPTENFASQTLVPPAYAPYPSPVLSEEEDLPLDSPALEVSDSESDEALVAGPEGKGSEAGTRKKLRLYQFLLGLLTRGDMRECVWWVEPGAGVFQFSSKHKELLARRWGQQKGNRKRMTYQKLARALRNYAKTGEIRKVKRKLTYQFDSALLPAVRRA
The target of test [8] is T6, ELK3 (Homo sapiens, UniProt P41970 1-407).
T6 sequence: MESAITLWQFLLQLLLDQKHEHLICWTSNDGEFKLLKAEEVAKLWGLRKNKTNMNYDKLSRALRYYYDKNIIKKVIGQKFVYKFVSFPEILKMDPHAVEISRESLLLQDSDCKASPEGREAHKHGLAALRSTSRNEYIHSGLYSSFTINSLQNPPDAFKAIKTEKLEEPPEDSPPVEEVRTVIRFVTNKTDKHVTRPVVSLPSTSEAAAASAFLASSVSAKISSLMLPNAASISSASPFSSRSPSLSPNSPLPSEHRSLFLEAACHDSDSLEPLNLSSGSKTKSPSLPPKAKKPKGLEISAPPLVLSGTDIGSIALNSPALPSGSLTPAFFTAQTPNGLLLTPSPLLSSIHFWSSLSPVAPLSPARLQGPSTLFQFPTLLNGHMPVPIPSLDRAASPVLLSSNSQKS
The conditions noted are these: protein: recombinant; tags: N-terminal GST; dsDNA, one strand shown. The procedure, abridged: as §1

Test [9] concerns the target T7, FEV (Homo sapiens, UniProt Q99581 1-238).
T7 sequence: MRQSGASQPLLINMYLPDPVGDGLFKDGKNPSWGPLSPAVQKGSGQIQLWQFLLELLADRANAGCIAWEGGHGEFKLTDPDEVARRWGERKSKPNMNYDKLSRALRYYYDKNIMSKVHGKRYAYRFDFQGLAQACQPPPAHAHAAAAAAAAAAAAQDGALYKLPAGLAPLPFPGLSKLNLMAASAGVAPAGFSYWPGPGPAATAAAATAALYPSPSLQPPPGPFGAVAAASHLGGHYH
The following applies: protein: recombinant; tags: N-terminal GST; dsDNA, one strand shown. The procedure, abridged: as §1

The target in test [10] is ETV5 (Homo sapiens, UniProt P41161 1-510). The following applies: protein: recombinant; tags: N-terminal GST; dsDNA, one strand shown. A digest of the protocol:
as §1

In test [11] the target is HSF1 (Homo sapiens, UniProt Q00613 1-529). The conditions noted are these: protein: recombinant; tags: N-terminal GST; chain copies: 3; dsDNA, one strand shown. A digest of the protocol: as §1
Chain of HSF1 (Q00613 whole entry): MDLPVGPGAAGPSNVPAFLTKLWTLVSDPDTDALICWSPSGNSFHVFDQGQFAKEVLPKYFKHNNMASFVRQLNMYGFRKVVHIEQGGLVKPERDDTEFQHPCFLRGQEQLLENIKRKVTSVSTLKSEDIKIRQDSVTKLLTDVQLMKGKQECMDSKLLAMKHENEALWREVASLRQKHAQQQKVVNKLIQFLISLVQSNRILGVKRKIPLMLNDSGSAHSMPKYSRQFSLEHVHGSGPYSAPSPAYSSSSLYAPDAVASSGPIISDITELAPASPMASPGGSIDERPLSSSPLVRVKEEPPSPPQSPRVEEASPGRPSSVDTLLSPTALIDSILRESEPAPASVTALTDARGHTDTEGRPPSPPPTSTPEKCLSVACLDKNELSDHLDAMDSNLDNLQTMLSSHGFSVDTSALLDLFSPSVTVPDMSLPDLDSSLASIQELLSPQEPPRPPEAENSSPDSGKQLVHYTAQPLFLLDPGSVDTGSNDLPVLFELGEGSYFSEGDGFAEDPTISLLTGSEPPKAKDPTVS
Test [12] has as its target T8, SPIC (Homo sapiens, UniProt Q8N5J4 1-248).
T8 sequence: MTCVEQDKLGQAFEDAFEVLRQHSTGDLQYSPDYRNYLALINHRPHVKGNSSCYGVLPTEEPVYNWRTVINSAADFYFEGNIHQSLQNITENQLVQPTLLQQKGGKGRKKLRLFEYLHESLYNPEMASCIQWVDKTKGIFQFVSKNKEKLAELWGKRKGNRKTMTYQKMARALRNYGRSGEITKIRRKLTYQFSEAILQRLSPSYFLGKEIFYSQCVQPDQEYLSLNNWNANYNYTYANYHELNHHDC
The conditions noted are these: protein: recombinant; tags: N-terminal GST; dsDNA, one strand shown. The procedure, abridged:
as §1

Test [13] has as its target ELF4 (Homo sapiens, UniProt Q99607 1-663). The following applies: protein: recombinant; tags: N-terminal GST; dsDNA, one strand shown. A digest of the protocol: as §1
Test [14] deals with T9, ELK4 (Homo sapiens, UniProt P28324-2 1-405).
T9 sequence: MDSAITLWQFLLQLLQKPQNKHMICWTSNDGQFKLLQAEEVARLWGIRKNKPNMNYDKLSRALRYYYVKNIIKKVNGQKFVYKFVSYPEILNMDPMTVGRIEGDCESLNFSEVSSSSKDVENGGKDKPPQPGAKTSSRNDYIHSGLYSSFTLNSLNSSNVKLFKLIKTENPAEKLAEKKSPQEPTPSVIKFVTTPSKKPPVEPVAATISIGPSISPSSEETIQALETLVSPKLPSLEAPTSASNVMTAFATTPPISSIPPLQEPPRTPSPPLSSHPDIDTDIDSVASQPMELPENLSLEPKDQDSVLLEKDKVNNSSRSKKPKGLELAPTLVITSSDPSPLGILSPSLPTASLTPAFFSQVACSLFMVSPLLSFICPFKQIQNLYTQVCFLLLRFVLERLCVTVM
The following applies: protein: recombinant; tags: N-terminal GST; dsDNA, one strand shown. A digest of the protocol:
as §1

For test [15], the target named is T10, ETV2 (Homo sapiens, UniProt O00321 1-342).
T10 sequence: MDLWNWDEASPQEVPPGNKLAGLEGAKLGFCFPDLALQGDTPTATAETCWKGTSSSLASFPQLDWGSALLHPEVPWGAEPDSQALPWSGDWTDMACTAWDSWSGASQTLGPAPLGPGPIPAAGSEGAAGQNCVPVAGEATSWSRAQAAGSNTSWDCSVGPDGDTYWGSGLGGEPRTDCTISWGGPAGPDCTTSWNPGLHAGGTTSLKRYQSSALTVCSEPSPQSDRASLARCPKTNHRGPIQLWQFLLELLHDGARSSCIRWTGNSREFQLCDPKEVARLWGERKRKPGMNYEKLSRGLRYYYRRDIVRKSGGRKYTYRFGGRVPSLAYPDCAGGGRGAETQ
The following applies: protein: recombinant; tags: N-terminal GST; dsDNA, one strand shown. A digest of the protocol: as §1

The target in test [16] is T11, ELF3 (Homo sapiens, UniProt P78545 1-371).
T11 sequence: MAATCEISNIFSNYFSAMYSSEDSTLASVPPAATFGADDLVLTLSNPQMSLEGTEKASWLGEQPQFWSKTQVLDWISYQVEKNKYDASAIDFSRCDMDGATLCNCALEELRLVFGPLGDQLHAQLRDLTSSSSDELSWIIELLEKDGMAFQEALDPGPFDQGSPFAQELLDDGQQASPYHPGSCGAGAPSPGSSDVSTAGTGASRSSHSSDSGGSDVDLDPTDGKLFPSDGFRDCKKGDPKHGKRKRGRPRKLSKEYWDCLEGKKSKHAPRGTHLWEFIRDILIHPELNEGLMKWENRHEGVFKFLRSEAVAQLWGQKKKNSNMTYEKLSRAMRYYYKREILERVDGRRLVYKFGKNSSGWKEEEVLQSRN
The following applies: protein: recombinant; tags: N-terminal GST; dsDNA, one strand shown. A digest of the protocol: as §1

The target of test [17] is CRX (Homo sapiens, UniProt O43186 1-299). The following applies: protein: recombinant; tags: N-terminal GST; dsDNA, one strand shown. The procedure, abridged: as §1
Chain of CRX (O43186 whole entry): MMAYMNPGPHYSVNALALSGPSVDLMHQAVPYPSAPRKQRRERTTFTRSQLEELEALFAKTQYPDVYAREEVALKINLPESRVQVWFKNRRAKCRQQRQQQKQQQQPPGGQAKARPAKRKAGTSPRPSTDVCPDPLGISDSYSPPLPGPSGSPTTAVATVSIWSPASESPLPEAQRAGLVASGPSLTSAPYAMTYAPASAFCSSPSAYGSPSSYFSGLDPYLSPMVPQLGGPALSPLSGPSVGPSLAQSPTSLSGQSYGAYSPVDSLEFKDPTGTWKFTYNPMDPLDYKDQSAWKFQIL
For test [18], the target named is ETV1 (Homo sapiens, UniProt P50549 1-477). The following applies: protein: recombinant; tags: N-terminal GST; dsDNA, one strand shown. A digest of the protocol:
as §1

Chain of ETV5 (P41161 whole entry): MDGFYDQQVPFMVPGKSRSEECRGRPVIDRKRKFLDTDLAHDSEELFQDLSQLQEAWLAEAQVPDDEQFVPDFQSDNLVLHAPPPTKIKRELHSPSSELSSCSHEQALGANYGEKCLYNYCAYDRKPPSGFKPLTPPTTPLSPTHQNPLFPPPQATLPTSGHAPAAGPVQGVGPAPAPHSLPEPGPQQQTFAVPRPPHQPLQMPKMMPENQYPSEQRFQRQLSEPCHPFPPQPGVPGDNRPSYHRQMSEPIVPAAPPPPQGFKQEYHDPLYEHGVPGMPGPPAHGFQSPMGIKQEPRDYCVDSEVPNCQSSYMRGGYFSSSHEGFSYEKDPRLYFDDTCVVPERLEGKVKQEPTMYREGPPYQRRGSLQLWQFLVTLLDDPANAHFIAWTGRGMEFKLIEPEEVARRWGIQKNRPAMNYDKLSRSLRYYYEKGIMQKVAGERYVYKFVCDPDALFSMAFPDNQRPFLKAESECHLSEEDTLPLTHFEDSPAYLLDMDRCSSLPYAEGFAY
Chain of ELF1 (P32519 whole entry): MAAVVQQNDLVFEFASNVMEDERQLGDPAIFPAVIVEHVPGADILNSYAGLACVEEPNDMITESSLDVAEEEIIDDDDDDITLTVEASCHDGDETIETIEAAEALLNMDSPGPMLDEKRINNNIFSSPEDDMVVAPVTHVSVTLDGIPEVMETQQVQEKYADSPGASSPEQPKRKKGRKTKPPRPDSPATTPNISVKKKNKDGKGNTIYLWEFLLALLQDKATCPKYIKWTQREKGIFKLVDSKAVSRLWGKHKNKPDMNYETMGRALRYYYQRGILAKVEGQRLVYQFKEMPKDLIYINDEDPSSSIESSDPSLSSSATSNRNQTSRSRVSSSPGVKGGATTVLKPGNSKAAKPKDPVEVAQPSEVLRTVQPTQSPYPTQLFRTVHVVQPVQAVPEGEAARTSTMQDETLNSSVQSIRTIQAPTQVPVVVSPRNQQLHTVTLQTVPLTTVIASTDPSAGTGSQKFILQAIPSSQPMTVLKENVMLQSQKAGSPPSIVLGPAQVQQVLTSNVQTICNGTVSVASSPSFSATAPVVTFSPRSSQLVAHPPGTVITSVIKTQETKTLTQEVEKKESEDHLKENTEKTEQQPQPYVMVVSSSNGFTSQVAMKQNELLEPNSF
Chain of ELF4 (Q99607 whole entry): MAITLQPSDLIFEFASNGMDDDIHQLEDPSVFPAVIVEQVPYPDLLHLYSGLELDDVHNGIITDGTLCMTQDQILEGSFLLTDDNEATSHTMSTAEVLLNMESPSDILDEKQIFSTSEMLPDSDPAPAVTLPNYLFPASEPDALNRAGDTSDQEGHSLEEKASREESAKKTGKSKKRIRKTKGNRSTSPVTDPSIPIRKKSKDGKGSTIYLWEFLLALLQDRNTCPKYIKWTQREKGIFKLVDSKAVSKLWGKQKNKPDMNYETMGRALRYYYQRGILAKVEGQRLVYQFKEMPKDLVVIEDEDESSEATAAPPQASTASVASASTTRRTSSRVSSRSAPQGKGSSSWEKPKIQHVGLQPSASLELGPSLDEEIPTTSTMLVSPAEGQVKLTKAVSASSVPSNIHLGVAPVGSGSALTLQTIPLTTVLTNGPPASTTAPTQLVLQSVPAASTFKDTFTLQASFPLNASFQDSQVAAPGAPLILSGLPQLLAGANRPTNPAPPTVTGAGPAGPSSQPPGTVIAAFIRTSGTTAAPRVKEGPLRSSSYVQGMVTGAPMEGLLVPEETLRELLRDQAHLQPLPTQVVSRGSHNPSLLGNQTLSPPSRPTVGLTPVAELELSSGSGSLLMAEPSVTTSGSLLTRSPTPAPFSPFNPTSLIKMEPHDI
Chain of ETV1 (P50549 whole entry): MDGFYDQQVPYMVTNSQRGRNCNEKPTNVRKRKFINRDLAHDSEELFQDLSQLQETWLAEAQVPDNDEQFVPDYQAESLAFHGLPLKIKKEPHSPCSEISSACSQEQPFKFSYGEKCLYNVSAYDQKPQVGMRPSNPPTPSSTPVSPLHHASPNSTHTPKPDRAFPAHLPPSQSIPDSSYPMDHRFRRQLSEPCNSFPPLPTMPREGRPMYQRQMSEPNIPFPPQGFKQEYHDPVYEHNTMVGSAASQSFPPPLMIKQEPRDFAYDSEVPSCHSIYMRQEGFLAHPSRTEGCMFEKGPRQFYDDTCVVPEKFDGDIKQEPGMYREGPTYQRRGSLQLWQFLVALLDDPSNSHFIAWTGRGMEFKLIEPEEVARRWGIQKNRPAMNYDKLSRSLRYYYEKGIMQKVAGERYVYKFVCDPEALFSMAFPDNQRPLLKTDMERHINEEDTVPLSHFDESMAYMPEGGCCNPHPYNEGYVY

For the sequence TCGAAT, the binding signal in [1] was 1 fold enrichment (6-mer frequency, TF over GST control); in test [2] it was 1.09 fold enrichment (6-mer frequency, TF over GST control); in test [3] it was 1.12 fold enrichment (6-mer frequency, TF over GST control); in test [4] it was 1.08 fold enrichment (6-mer frequency, TF over GST control); in test [5], 1.11 fold enrichment (6-mer frequency, TF over GST control); in [6], 1.02 fold enrichment (6-mer frequency, TF over GST control). Moreover, the binding signal was 1.07 fold enrichment (6-mer frequency, TF over GST control) in [7]; 1.15 fold enrichment (6-mer frequency, TF over GST control) in test [8]; 1.03 fold enrichment (6-mer frequency, TF over GST control) in test [9]; 1.15 fold enrichment (6-mer frequency, TF over GST control) in [10]; 2.2 fold enrichment (6-mer frequency, TF over GST control) in test [11]; 1.03 fold enrichment (6-mer frequency, TF over GST control) in test [12]. Also, the binding signal in test [13] was 1.1 fold enrichment (6-mer frequency, TF over GST control); in test [14] it was 1.33 fold enrichment (6-mer frequency, TF over GST control); in test [15], 1.03 fold enrichment (6-mer frequency, TF over GST control); in [16], 1.11 fold enrichment (6-mer frequency, TF over GST control); in test [17], 1.38 fold enrichment (6-mer frequency, TF over GST control); in test [18], 1 fold enrichment (6-mer frequency, TF over GST control).
